Laboratory results taken from PubChem BioAssay (Tox21).
Inconclusive results are not listed. Values without a mark were called inactive. The source made the active and inactive calls. Calls follow the shape of the dose curve; as a rule, active = well fitted cell-killing curve with a large enough effect in the repeat runs; inconclusive = weak or mixed curves, or effect the other way; inactive = flat fitted curve, though single readings scatter.
% is scaled to controls: 0 for no effect and ±100 for the full control effect.
Also: nearly all actives have a fitted effect of over 50% in size.

Assay: qHTS RealTime-Glo MT Cell Viability Assay in HEK293 cells - 24 hour (AID 1224886); also: potency is read from the fitted curve at half-maximal effect; as to activity change, negative = cytotoxicity: top concentration of the series differs between compounds
Details: RealTime-Glo luminescence; series mostly up to 76.8 µM; activity change, negative = cytotoxicity: at the top concentration
Summary of the method: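 Viability tracked continuously by luminescence as live cells reduce a prosubstrate for NanoLuc; HEK293 cells preincubated 5 h, compound-treated at 37 C, and read at 0, 8, 16, 24, 32 and 40 h.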
For `C=C[Si](C)(C)O[Si](C)(C)C=C`, the “activity change, negative = cytotoxicity” value was -0.825%. In the case of `CCCCOC(=O)[C@@H](C)Oc1ccc(Oc2ccc(C(F)(F)F)cn2)cc1`, the Potency is reported as 31.1 µM (active). In the case of `CC(C)SCc1ccco1`, the “activity change, negative = cytotoxicity” value is reported as 0.479% [at 35.3 µM]. For `CCCCCCCCC(=O)OCC`, the “activity change, negative = cytotoxicity” value was 5.25%. In the case of `CCN1CN(CC)CN(CC)C1`, the “activity change, negative = cytotoxicity” value is reported as 12.5%. With `CCCOC(=O)CCCCC(=O)OCCC` the “activity change, negative = cytotoxicity” value was -1.8%. With `CCCCOC(=O)C(C)OC(=O)CCC` (stereo not drawn) the “activity change, negative = cytotoxicity” value was 13.9%. In the case of `CCCO`, the “activity change, negative = cytotoxicity” value is reported as 7.86%. With `Cc1cc(O)c2c(c1)C(=O)c1cccc(O)c1C2=O` the “activity change, negative = cytotoxicity” value was 3.79% [at 35.3 µM]. For `CC(C)CCCCCCOC(=O)C1CCCCC1C(=O)OCCCCCCC(C)C` (stereo not drawn), the “activity change, negative = cytotoxicity” value was 9.08%.

Assay: qHTS RealTime-Glo MT Cell Viability Assay in HEK293 cells - 8 hour (AID 1224887); also: top concentration of the series differs between compounds
Details: RealTime-Glo luminescence; series mostly up to 76.8 µM; activity change, negative = cytotoxicity: at the top concentration
Summary of the method: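 qHTS format; HEK293 cells with NanoLuc/prosubstrate reagent, 37 C/5% CO2 for 5 h pre-dosing; compounds 23 nL in DMSO; luminescence at each time point reflects viable cells.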
With `C=CCOc1c(Br)cc(Br)cc1Br` the “activity change, negative = cytotoxicity” value was -0.868%. In the case of `O=C1OC(=O)c2ccccc21`, the “activity change, negative = cytotoxicity” value is reported as -4.43%. In the case of `CC(C)CCCC(C)CC=O` (stereo not drawn), the “activity change, negative = cytotoxicity” value is reported as -0.136%. With `OC[C@@H](O)[C@H](O)[C@@H](O)[C@@H](O)CO` the “activity change, negative = cytotoxicity” value was -4.37%. For `O=C(CN1CCN(Cc2ccc3c(c2)OCO3)CC1)N1c2ccccc2Sc2ccccc21`, the “activity change, negative = cytotoxicity” value was -10% [at 35.3 µM]. With `C=CCOC(=O)c1ccc(C(=O)OCC=C)c(C(=O)OCC=C)c1` the “activity change, negative = cytotoxicity” value was -8.77%. For `CCOC(=O)C(=O)c1csc(NC=O)n1`, the “activity change, negative = cytotoxicity” value was -2.77% [at 35.3 µM]. In the case of `Nc1ccc(C(=O)OCC(O)CO)cc1` (stereo not drawn), the “activity change, negative = cytotoxicity” value is reported as 19.8% [at 35.3 µM]. For `CC(CC(=O)O)CC(C)(C)C` (stereo not drawn), the “activity change, negative = cytotoxicity” value was -1.98%. With `CC(C)C(=O)c1ccccc1` the “activity change, negative = cytotoxicity” value was 2.81%. In the case of `CC(C)C(=O)Nc1cccc(C(F)(F)F)c1`, the “activity change, negative = cytotoxicity” value is reported as -14.3% [at 35.3 µM]. With `NC(=O)NNC(N)=O` the “activity change, negative = cytotoxicity” value was 5.67%. With `O=C(O)c1c(Cl)ccc(Cl)c1Cl` the “activity change, negative = cytotoxicity” value was 1.32%. For `CCCCCC(=O)OCC`, the “activity change, negative = cytotoxicity” value was 0.669%. In the case of `CCC1COC(=O)O1` (stereo not drawn), the “activity change, negative = cytotoxicity” value is reported as 1.95%. With `Cc1ccc(C(=O)C(=O)O)cc1C` the “activity change, negative = cytotoxicity” value was -14.9% [at 35.3 µM]. In the case of `CC(=O)/C=C/c1ccco1`, the “activity change, negative = cytotoxicity” value is reported as 7.06%. For `CC(C)(c1ccc(Oc2ccc3c(c2)C(=O)OC3=O)cc1)c1ccc(Oc2ccc3c(c2)C(=O)OC3=O)cc1`, the “activity change, negative = cytotoxicity” value was 9.9%.
